An excerpt weighted towards active compounds, which were near 12% of everything screened.
JMJD2A Tudor: qHTS Assay for Inhibitors of JMJD2A-Tudor Domain | Lysine-specific demethylase 4A (Homo sapiens), O75164 | AlphaScreen JMJD2A-Tudor / H3K4me3 peptide binding | Potency, µM (doses to about 114 µM), hits mostly inhibitors | 390,000 tested, 4.4% active | AID 504339, 2011; note: nearly all actives have a fitted effect of over 50% in size
BAZ2B inh: qHTS Assay for Inhibitors of BAZ2B. Potency, µM (doses to about 114 µM), most hits filed as inhibitors. 360,000 tested, 4.4% active. AlphaScreen BAZ2B-H3K14Ac peptide displacement. Bromodomain adjacent to zinc finger domain protein 2B (Homo sapiens), Q9UIF8; note: nearly all actives have a fitted effect of over 60% in size
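Inhibition is scored as reduced AlphaScreen emission. The BAZ2B/b-H3(5-23)K14Ac complex (50 nM each) in PBS pH 7.4, 0.01% Tween-20 meets compound (up to 110 uM) for 30 min at RT before bead addition.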
G9a inh: qHTS Assay for Inhibitors of Histone Lysine Methyltransferase G9a; Potency, µM (highest dose often 102 µM), most hits filed as inhibitors; G9a H3K9 monomethylation, AlphaScreen, 2 h; Histone-lysine N-methyltransferase EHMT2 (Homo sapiens), Q96KQ7; AID 504332, 2011; 350,000 tested, 8.8% active; note: nearly all actives have a fitted effect of over 75% in size
Target sequence (Q96KQ7 913-1193 limits assumed): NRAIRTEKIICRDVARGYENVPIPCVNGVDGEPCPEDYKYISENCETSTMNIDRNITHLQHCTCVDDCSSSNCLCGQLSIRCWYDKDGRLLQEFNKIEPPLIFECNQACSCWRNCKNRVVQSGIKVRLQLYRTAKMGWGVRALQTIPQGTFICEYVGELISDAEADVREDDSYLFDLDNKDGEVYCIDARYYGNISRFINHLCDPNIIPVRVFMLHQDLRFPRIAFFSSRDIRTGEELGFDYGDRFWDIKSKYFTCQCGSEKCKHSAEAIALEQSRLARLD
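G9a (20 nM) preincubated 15 min RT with compounds, then 500 nM biotinylated H3K9 peptide and 20 uM SAM added; 2 h RT reaction. Monomethyl-H3K9 product detected by AlphaScreen with anti-H3K9me1 antibody, streptavidin donor and anti-rabbit IgG acceptor beads.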
PLK1 PBD inh: qHTS for Inhibitors of PLK1-PDB (polo-like kinase 1 - polo-box domain): Primary Screen; Serine/threonine-protein kinase PLK1 (Homo sapiens), P53350; 360,000 tested, 2.8% active; Plk1 PBD binding of FITC phosphopeptide, fluorescence polarization; Potency, µM, usual class: inhibitors; AID 720504, 2013; note: series mostly up to about 57 µM; nearly all actives have a fitted effect of over 65% in size
HP1b chromo inh: HTS for Inhibitors of HP1-beta Chromodomain Interactions with Methylated Histone Tails; AlphaScreen HP1-beta / biotin-H3K9me3 peptide binding; Potency, µM (series often up to 114 µM), hits mostly inhibitors; 390,000 tested, 0.56% active; note: nearly all actives have a fitted effect of over 70% in size
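Compound inhibition of the preformed complex between 50 nM HP1-beta and 50 nM biotinylated H3K9me3 peptide was read by AlphaScreen. Buffer was PBS pH 7.4 with 0.01% Tween-20. Incubations ran 30 min at room temperature, with 10 ug/mL donor/acceptor beads.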
PI5P4Ka inh: qHTS for Inhibitors of phosphatidylinositol 5-phosphate 4-kinase (PI5P4K) | 330,000 tested, 1.2% active | max response, % | Phosphatidylinositol 5-phosphate 4-kinase type-2 alpha (Homo sapiens), P48426 | AID 652105, 2013 | PI5P4Kalpha enzyme, ADP-Glo luminescence, 60 min; active compounds read low; active = max response of -50% or lower; inconclusive = between -30% and -50%; inactive = -30% or higher; note: value at the top dose of about 77 µM
Target sequence (P48426 whole entry, looked up): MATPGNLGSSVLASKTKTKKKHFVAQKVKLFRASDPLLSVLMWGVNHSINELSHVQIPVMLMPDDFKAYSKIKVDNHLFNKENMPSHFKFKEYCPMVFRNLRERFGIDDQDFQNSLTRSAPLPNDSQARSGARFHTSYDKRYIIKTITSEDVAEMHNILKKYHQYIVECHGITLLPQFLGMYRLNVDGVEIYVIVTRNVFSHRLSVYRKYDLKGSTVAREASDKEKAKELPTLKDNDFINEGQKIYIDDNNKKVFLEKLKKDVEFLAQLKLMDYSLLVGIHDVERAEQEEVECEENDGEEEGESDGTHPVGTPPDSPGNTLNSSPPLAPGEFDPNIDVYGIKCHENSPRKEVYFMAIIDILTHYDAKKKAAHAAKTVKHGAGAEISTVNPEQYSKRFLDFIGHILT
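Quantitative HTS of the MLSMR library against PI5P4Kalpha with substrate. ATP added last at 5 microM final; room temperature, 60 minutes. Remaining ATP depleted, ADP converted and read as luminescence.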
A number is an active result; [ ] = remark or other dose. Unless noted, calls come from the whole dose curve; as a rule, active = well fitted curve in the direction sought with a large enough effect; inconclusive = small, poorly fitted or top-dose-only effect, or another doubt; inactive = no such curve, though single readings can be large; an effect the other way counts as inactive or inconclusive.

COc1cc(/C=C2/C(=N)N3C(SC)=NSC3=NC2=O)ccc1OC(=O)c1ccco1 was read as JMJD2A Tudor inactive, BAZ2B inh inactive, G9a inh inconclusive, PLK1 PBD inh inconclusive, HP1b chromo inh inactive and PI5P4Ka inh inconclusive.
For OC(COCc1ccccc1F)CN1CCCCC1 (stereo not drawn) the results were JMJD2A Tudor inactive, PLK1 PBD inh inactive, HP1b chromo inh inactive and PI5P4Ka inh inactive.
Cc1cc2c(s1)c1cnn(Cc3cc(Cl)ccc3F)c(=O)c1n2C was read as JMJD2A Tudor inactive.
CSC1=NSC2=NC(=O)/C(=C/c3coc4ccc(O)cc4c3=O)C(=N)N12 was read as JMJD2A Tudor inconclusive, BAZ2B inh inconclusive, G9a inh inconclusive, PLK1 PBD inh inconclusive, HP1b chromo inh inactive and PI5P4Ka inh -74.
Screening O=C(Nc1ccc(S(=O)(=O)Nc2ccccn2)cc1)c1cccc(Cl)c1 returned JMJD2A Tudor inactive, BAZ2B inh inactive, G9a inh 25µM, PLK1 PBD inh inactive, HP1b chromo inh inactive and PI5P4Ka inh inactive.
Screening COC(=O)c1sccc1S(=O)(=O)N(CC(=O)NCc1ccccc1)c1ccc(C)c(C)c1 returned JMJD2A Tudor inactive, BAZ2B inh inactive, G9a inh inactive and HP1b chromo inh inactive.
For COc1ccc(Br)cc1CNC(=O)CCSCc1ccc(Cl)cc1 the results were JMJD2A Tudor inactive, BAZ2B inh inactive, G9a inh inactive and HP1b chromo inh inactive.
`COc1ccc(N2CC3=C(C2=O)C(c2ccc(O)c(OC)c2)NC(=O)N3C)cc1` (stereo not drawn) gave JMJD2A Tudor inactive, BAZ2B inh inactive, G9a inh inactive and HP1b chromo inh inactive.
For CCCCNC(=O)C1(C)CCCCN1C(=O)c1cc(C#N)cs1 (stereo not drawn) the results were PLK1 PBD inh inactive and PI5P4Ka inh inactive.
`CCNc1nc(NC(C)(C)C)nc(N2CCCC2)n1` gave JMJD2A Tudor inactive, BAZ2B inh inactive, G9a inh inactive, PLK1 PBD inh inactive, HP1b chromo inh inactive and PI5P4Ka inh inactive.
For Cc1ccc(OCC(=O)NNC(=O)Cc2ccc(S(=O)(=O)N3CCOCC3)s2)cc1 the results were JMJD2A Tudor inactive, BAZ2B inh inactive, G9a inh inactive[12.7 µM], PLK1 PBD inh inactive, HP1b chromo inh inactive and PI5P4Ka inh -61.
Screening COc1ccc(C(C(=O)NC(C)(C)C)n2c(=O)c(-c3cc4ccccc4[nH]3)nc3ccccc32)cc1 (stereo not drawn) returned PLK1 PBD inh inactive and PI5P4Ka inh inactive.
`Cc1sc2nc(CSCC(=O)Nc3c(F)cccc3F)[nH]c(=O)c2c1C` gave JMJD2A Tudor inactive, BAZ2B inh inactive, G9a inh inactive[2.33 µM], PLK1 PBD inh inactive, HP1b chromo inh inactive and PI5P4Ka inh inactive.
Screening Cc1cccc(/C=N/n2c(-c3ccccc3)n[nH]c2=S)c1O returned JMJD2A Tudor 22µM, BAZ2B inh inconclusive, G9a inh 1.3µM, PLK1 PBD inh 27µM, HP1b chromo inh 50µM and PI5P4Ka inh inactive.
Screening CN(C)CCCNc1nc(-c2ccccc2)nc2ccccc12 returned JMJD2A Tudor inactive, BAZ2B inh inactive, G9a inh 79µM, PLK1 PBD inh inactive, HP1b chromo inh inactive and PI5P4Ka inh inactive.
CCOc1ccccc1-c1nc(CN2CCCN(C(=O)c3ccco3)CC2)c(C)o1 was read as JMJD2A Tudor inactive, BAZ2B inh inactive, PLK1 PBD inh inactive, HP1b chromo inh inactive and PI5P4Ka inh inactive.
Screening CC1(C(=O)NCC2CC2)Cc2c(-c3ccc4c(c3)OCO4)ccnc2O1 (stereo not drawn) returned PLK1 PBD inh inactive and PI5P4Ka inh inactive.
Screening O=C(NC(=S)NCCCN1CCOCC1)c1ccco1 returned JMJD2A Tudor inactive, BAZ2B inh inactive, G9a inh 40µM, PLK1 PBD inh inconclusive, HP1b chromo inh inactive and PI5P4Ka inh inactive.
CCOc1ccc(C(c2c(C)[nH]n(-c3ccccc3)c2=O)c2c(C)[nH]n(-c3ccccc3)c2=O)cc1OC was read as JMJD2A Tudor inconclusive, BAZ2B inh inconclusive, G9a inh 8.91µM and HP1b chromo inh inconclusive.
Screening O=C(CSc1ncn[nH]1)c1ccc2c(c1)OCO2 returned JMJD2A Tudor 32µM, BAZ2B inh inactive, G9a inh inactive[12.7 µM], PLK1 PBD inh inactive and HP1b chromo inh inactive.
COC(=O)CCN(C(=O)c1ccc(N2CCCCC2)c([N+](=O)[O-])c1)c1ccccn1 was read as JMJD2A Tudor inactive, BAZ2B inh inactive, G9a inh inconclusive, PLK1 PBD inh inactive, HP1b chromo inh inactive and PI5P4Ka inh inactive.
`O=C(Cc1ccccc1)Nc1ncnc2c1C(c1ccccc1)c1c(ccc3ccccc13)O2` (stereo not drawn) gave JMJD2A Tudor inactive and HP1b chromo inh inactive.
Screening O=C(O)c1ccc2c(c1)N(Cc1ccccc1)C(=O)c1ccccc1S2=O (stereo not drawn) returned JMJD2A Tudor inconclusive, BAZ2B inh inactive, G9a inh inactive, PLK1 PBD inh 27µM, HP1b chromo inh inactive and PI5P4Ka inh inactive.
Screening Cc1ccc(S(=O)(=O)N2CCN(c3nc(-c4cccs4)nc(C)c3C)CC2)cc1 returned JMJD2A Tudor inactive and HP1b chromo inh inactive.
CC1(C)OC(C)(C)/C(=C/Nc2ccc(O)cc2)C1=O was read as JMJD2A Tudor inconclusive, BAZ2B inh inconclusive, G9a inh 8.9µM, PLK1 PBD inh inactive, HP1b chromo inh inactive and PI5P4Ka inh -70.
CC(C)[C@H](NC(=O)[C@@H]1Cc2ccccc2CN1)C(=O)NC1CCCCC1 was read as JMJD2A Tudor inactive, BAZ2B inh inactive, G9a inh inactive, PLK1 PBD inh inactive, HP1b chromo inh inactive and PI5P4Ka inh inactive.
For CC[n+]1c(C)n(-c2ccccc2)c2ccc(C(=O)OC)cc21 the results were JMJD2A Tudor inactive, BAZ2B inh inconclusive, PLK1 PBD inh inactive, HP1b chromo inh inactive and PI5P4Ka inh inactive.
O=C(CCC1N=C2c3ccccc3N=C(SCc3ccc(F)cc3)N2C1=O)NC1CCCCC1 (stereo not drawn) was read as JMJD2A Tudor inactive, BAZ2B inh inactive, G9a inh inactive and HP1b chromo inh inactive.
`C=CCOC(=O)C1=C(C)NC(SCC(=O)NC(=O)OCC)=C(C#N)C1c1cccnc1` (stereo not drawn) gave JMJD2A Tudor inactive, BAZ2B inh inactive, G9a inh 50µM, PLK1 PBD inh inactive, HP1b chromo inh inactive and PI5P4Ka inh inactive.
`CCN(CC)CCOC(=O)C(c1ccccc1)c1ccccc1` gave JMJD2A Tudor inactive, BAZ2B inh inconclusive, G9a inh inactive, PLK1 PBD inh inactive, HP1b chromo inh inactive and PI5P4Ka inh inactive.
